Sampled rows, rich in hits. Any-hit rate of the full collection: about 27%.
CYP2C9 inhib = inhibitors of human CYP2C9; P11712; CYP2C9 Supersomes, luciferin-H conversion, luminescence; inhibition, % at 5 µM; 96,000 tested, 20% active; AID 777;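 active means blocking of liver enzyme CYP2C9 beyond about 50% at 5 µM, limit read from the data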
Target sequence (P11712 whole entry, looked up): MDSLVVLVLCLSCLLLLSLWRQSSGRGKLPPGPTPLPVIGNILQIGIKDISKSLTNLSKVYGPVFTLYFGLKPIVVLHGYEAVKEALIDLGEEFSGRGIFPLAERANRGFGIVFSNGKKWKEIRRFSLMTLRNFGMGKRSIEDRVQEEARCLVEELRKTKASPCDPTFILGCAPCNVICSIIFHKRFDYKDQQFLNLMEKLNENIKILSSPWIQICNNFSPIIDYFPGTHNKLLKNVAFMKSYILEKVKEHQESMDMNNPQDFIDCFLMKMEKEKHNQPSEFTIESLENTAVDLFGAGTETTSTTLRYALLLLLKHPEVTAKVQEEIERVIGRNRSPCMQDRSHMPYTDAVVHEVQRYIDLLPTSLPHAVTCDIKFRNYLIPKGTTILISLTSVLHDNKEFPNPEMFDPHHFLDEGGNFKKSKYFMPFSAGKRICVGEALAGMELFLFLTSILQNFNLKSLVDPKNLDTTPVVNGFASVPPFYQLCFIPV
CYP2C19 act = increases human CYP2C19 enzyme activity; activation factor at 5 µM; P33261; recombinant CYP2C19, luciferin-H EGE luminescence; active compounds read high; 0 = fully inhibited enzyme, 1 = untreated enzyme; 96,000 tested, under 10 active;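 active means activation factor of at least 2 at 5 µM in the primary screen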;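 further: 0 = wells with 2.5 mM tranylcypromine and 1 = vehicle-only wells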
sEH inhibitor = soluble epoxide hydrolase (human) inhibition. P34913. recombinant human sEH enzymatic activity assay. inhibition, % at 2 µM. 91,000 tested, 0.34% active; in the data active means inhibition above about 80%
CYP2C9 act = increases human cytochrome P450 2C9 activity; recombinant CYP2C9, luciferin-H conversion, luminescence; active compounds read high; factor 1 = untreated enzyme, 0 = blocked; 96,000 tested, 1.4% active; activation factor at 5 µM; P11712; AID 1024;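 active means activation factor of 2 or more for CYP2C9 at a 5 µM dose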;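 further: 0 = sulfaphenazole-blocked wells and 1 = vehicle-only wells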
CYP2C19 inh = human CYP2C19 inhibition | CYP2C19 Supersomes, luciferin-H EGE luminescence, 30 min | P33261 | 96,000 tested, 21% active | inhibition, % at 5 µM | AID 778;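 active means CYP2C19 inhibition above a set limit at 5 µM in the primary screen, cut at about 50% in these data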;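 further: plate controls were negative control wells for no effect and 2.5 mM tranylcypromine positive control for full effect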
sEH act = increases human soluble epoxide hydrolase activity; purified human sEH enzymatic activity, activator screen; AID 717; P34913; 91,000 tested, 0.04% active; activation, % at 2 µM; in the data active means activation above about 37%
The depositor's hits bear a star; . = no result shown.

SMILES | CYP2C9 inhib | CYP2C19 act | sEH inhibitor | CYP2C9 act | CYP2C19 inh | sEH act
COc1ccc(CCN(Cc2nc3ccccc3c(=O)[nH]2)C(=O)c2ccco2)cc1 | 57.3* | 0.6 | 5.4 | 0.4 | 43.9 | -2.6
Cc1ccc(-c2cc(C(F)F)n3ncc(C(=O)N4CCN(c5cccc(C)c5C)CC4)c3n2)cc1 | 68.4* | 1 | 14.8 | 0.3 | 0.3 | -13.6
CC(=O)Nc1ccc(S(=O)(=O)Nc2nc3c(s2)CCCC3)cc1 | 42.6 | 0.1 | -0.4 | 0.6 | 90.7* | 1.9
CCC(C)NC(=O)Nc1ccc2c(c1)N(C)C(=O)c1ccccc1S2 (stereo unspecified) | 97.0* | 0.3 | 87.8* | 0 | 69.8* | -88.0
COc1ccc(OC)c(-n2c(-c3ccc(S(C)(=O)=O)cc3)cc(C=O)c2C)c1 | 66.4* | 0.4 | 4.2 | 0.3 | 59.6* | -4.5
COc1ccccc1S(=O)(=O)Cc1ccc(C(=O)NCc2cccs2)o1 | 6.0 | 0.9 | 8.2 | 0.9 | 6.8 | -6.2
CN(Cc1ccccc1)C(=O)CCn1c(=O)oc2ccccc21 | -3.8 | 0.1 | -12.0 | 1 | 92.9* | 16.0
Cc1cc(NC2CCCCC2)nc(-c2ccccc2O)n1 | 57.0* | 0.9 | -1.0 | 0.4 | 7.0 | -1.8
Cc1cccc(NC(=O)NCCN2C(=O)C3C4C=CC(C4)C3C2=O)c1 (stereo unspecified) | 6.3 | 0.2 | . | 0.9 | 79.6* | .
Cc1ccc(/C(N)=N/OC(=O)c2cc(-c3ccccc3)nc3ccccc23)cc1 | 54.0* | 0.9 | 1.7 | 0.5 | 13.1 | -3.2
Cc1cccc(C)c1NC(=O)C(c1ccc(Cl)cc1Cl)N1CCCCC1 (stereo unspecified) | 26.7 | 0.9 | 10.4 | 0.7 | 12.8 | -8.6
COc1ccc(-n2c(N3CCN(C)CC3)nc3sc4c(c3c2=O)CCCCC4)cc1 | 41.2 | 0.4 | . | 0.6 | 63.5* | .
O=C(Nc1cn(-c2ccccc2)nc1-c1cccs1)c1ccco1 | 35.2 | 0.6 | 10.9 | 0.6 | 37.0 | -11.4
Cc1ccc(SCc2noc(C(=O)NCC3CCCO3)c2C(=O)O)cc1C (stereo unspecified) | 45.5 | 0.8 | 6.2 | 0.5 | 16.3 | -0.6
CCn1cc(C(=O)NCCN(C)CCc2ccccc2)c(=O)c2cc(S(=O)(=O)N(C)C)ccc21 | 74.8* | 0.6 | -4.2 | 0.3 | 37.0 | -0.2
COc1cc(Cl)ccc1NC(=O)COc1ccccc1C(=O)N1CCN(c2ccc(O)cc2)CC1 | 81.7* | 0.2 | 35.4 | 0.2 | 79.3* | -32.8
COc1cc(C(=O)NCCCN2CCCC2=O)cc(OC)c1OC | -7.2 | 1 | -5.0 | 1.1 | 0.4 | 8.4
COc1cccc(-n2nnc3c(=O)n(CC(=O)N4CCC(Cc5ccccc5)CC4)cnc32)c1 | -10.0 | 1.1 | -17.0 | 1.1 | -5.6 | 13.7
COc1ccc(NC(=O)CNS(=O)(=O)c2cccs2)c(OC)c1 | 40.4 | 0.4 | -10.0 | 0.6 | 57.4* | 9.6
CCSCCOC(=O)C1=C(C)NC(=O)NC1c1cccc(OC)c1OC (stereo unspecified) | 27.2 | 0.2 | . | 0.7 | 79.9* | .
COc1ccc(NC(=O)C2CCCN(S(=O)(=O)c3c(C)n[nH]c3C)C2)c(OC)c1 (stereo unspecified) | 29.6 | 0.5 | -9.1 | 0.7 | 52.5* | 12.3
O=C(CN(Cc1ccccc1Cl)C(=O)Cn1nnc(-c2cccs2)n1)NCC1CCCO1 (stereo unspecified) | 40.1 | 0.7 | . | 0.6 | 26.8 | .
C=CCn1cnc2scc(-c3ccc(CC)cc3)c2c1=O | 52.8* | 0.1 | -1.2 | 0.5 | 92.7* | 2.1
COc1ccc(S(=O)(=O)NCc2ccco2)cc1-c1nnc2c3ccccc3c(C)nn12 | 14.3 | 0.9 | -13.4 | 0.9 | 14.2 | 13.8
CC1=CC(C)(C)N(S(=O)(=O)c2ccc(C)cc2)c2ccccc21 | 61.6* | 0.6 | -2.8 | 0.4 | 44.0 | -0.2
SMILES | CYP2C9 inhib | CYP2C19 act | sEH inhibitor | CYP2C9 act | CYP2C19 inh | sEH act
CCOc1ccc(NC(=O)CN(c2cc(C)cc(C)c2)S(=O)(=O)c2c(C)noc2C)cc1 | . | . | -0.9 | . | . | 0.0
CNC(=O)C1CCCN1S(=O)(=O)c1ccc(OC)cc1 (stereo unspecified) | -25.4 | 1 | 7.2 | 1.3 | 2.8 | -4.8
COc1ccc(S(=O)(=O)N(C)c2ccc(C(=O)NCCC(C)C)cc2)cc1 | 92.2* | 0.1 | 63.8 | 0.1 | 85.5* | -63.1
CCCSc1ncc(Cl)c(C(=O)Nc2ccc(S(=O)(=O)N3CC(C)OC(C)C3)cc2)n1 (stereo unspecified) | 86.3* | 0.5 | 5.5 | 0.1 | 53.8* | -5.8
COc1cc(S(=O)(=O)NCC2OCCc3ccccc32)ccc1-n1cnnn1 (stereo unspecified) | 52.7* | 0.1 | -7.9 | 0.5 | 90.6* | 5.9
COc1ccc(C(=O)Nc2sc3c(c2C(=O)NCc2ccco2)CCCC3)cc1OC | 85.9* | 0.5 | -18.9 | 0.1 | 51.0* | 19.0
O=C(CSc1nnc(-c2ccccc2)o1)OCc1ccccc1 | 4.1 | 1 | 7.3 | 1 | 3.4 | -7.7
Oc1cccc2ccc(Nc3ccccn3)nc12 | -0.3 | 1 | . | 1 | -0.1 | .
O=C(O)CONC(=O)c1cc(OCC(F)(F)F)ccc1OCC(F)(F)F | -2.7 | 1 | -0.1 | 1 | -0.9 | 0.7
COc1ccc(-c2cc(C(F)(F)F)nc(SCCC(=O)N3CCOCC3)n2)cc1 | 13.8 | 1 | 1.6 | 0.9 | 1.7 | -4.1
O=C(CSc1nnnn1-c1ccc2c(c1)OCCO2)OC1CCCCC1 | 45.1 | 0.3 | 5.1 | 0.5 | 66.2* | -1.7
CCCn1c(CCC(=O)Nc2ccccc2Cc2ccccc2)nc2cc(S(=O)(=O)N3CCOCC3)ccc21 | 75.3* | 0.7 | -2.1 | 0.2 | 28.3 | 5.2
CC(C)(C)NC(=O)c1cccc(NC(=O)CSc2ccccc2)c1 | 34.8 | 1 | 8.8 | 0.7 | 3.7 | -8.4
CC1CC(C)CN(C(=O)Cn2c(=O)n(CCCCC(=O)NCc3ccco3)c(=O)c3ccccc32)C1 (stereo unspecified) | 79.1* | 0.7 | . | 0.2 | 29.4 | .
Cc1cc(NC(=O)CSc2nnc(-c3ccoc3C)n2N)no1 | 6.9 | 0.9 | 21.3 | 0.9 | 7.4 | -20.8
CCCn1c(CCNC(=O)c2cccs2)nc2ccccc21 | . | . | 9.0 | . | . | -5.7
O=C(Nc1ccc2c(c1)OCCO2)C1CCN(c2cnccn2)CC1 | 16.2 | 0.8 | 38.0 | 0.8 | 20.6 | -38.2
CCOc1ccc(NC(=O)CCn2c(=O)[nH]c3ccsc3c2=O)cc1 | 57.2* | 0.8 | 1.0 | 0.4 | 15.7 | -3.3
CC(=O)C1=C(Nc2ccc(C)cc2)CC(C)(O)C(C(C)=O)C1c1ccco1 (stereo unspecified) | 21.8 | 0.6 | 2.6 | 0.8 | 39.7 | -2.0
COc1cccc(-c2cc3c(=O)n(-c4ccccc4)c(=S)[nH]c3s2)c1 | 7.2 | 1.1 | 12.5 | 0.9 | -12.8 | -14.2
Cc1c(C(=O)N2CCCCC2)sc(NC(=O)C2CC2)c1C#N | 56.1* | 0.5 | 6.3 | 0.4 | 54.4* | -6.8
CCc1cc2c(=O)c(-n3cnc4ccccc43)coc2cc1O | -15.0 | 0.7 | -0.4 | 1.1 | 34.1 | 1.1
CCn1c(=O)c(C(=O)NCc2ccccn2)c(O)c2ccccc21 | -54.7 | 0.8 | . | 1.5 | 22.5 | .
O=S(=O)(N1CCCCC1)n1c(Cc2ccccc2)nc2ccccc21 | 68.4* | 0.1 | 6.7 | 0.3 | 85.3* | -8.1
CCOc1ccc2nc(NC(=O)CSc3nc4cccnc4n3C)sc2c1 | -23.4 | 1.1 | -3.0 | 1.2 | -9.6 | 4.8
CCOC(=O)C1C(=O)C=C(c2ccc(Br)cc2)CC1c1ccco1 (stereo unspecified) | 28.3 | 0.7 | -11.9 | 0.7 | 25.2 | 16.0

Compound activity (PubChem)
